Experimental data as given in PubChem BioAssay (EPA / NIEHS).
Results filed as inconclusive are left out. The source made the active and inactive calls. The calls were made as follows: active = hit-call score of the fitted dose curve at least 0.9, where 1 is the maximum; inconclusive = response in the unintended direction; inactive = score below 0.9.

Target: human RAR-related Orphan Receptor beta (RORb), RORB (gene 6096) (UniProt Q92753)
Test: ATG_RORb_TRANS: Attagene TRANS-FACTORIAL HepG2 Assay for human RAR-related Orphan Receptor beta (RORb) (AID 2283010)
Procedure: ATG_TRANS is a cell-based, multiplexed-readout assay that uses HepG2, a human liver cell line, with measurements taken at 24 hours after chemical dosing in a 24-well plate.ATG_RORb_TRANS is one of 30 assay component(s) measured or calculated from the ATG_TRANS assay. It is designed to make measurements of mRNA induction, a form of inducible reporter, as detected with fluorescence intensity signals by Reverse transcription polymerase chain reaction (RT-PCR) and Capillary electrophoresis technology.Data from the assay component ATG_RORb_TRANS was analyzed into 1 assay endpoint. This assay endpoint, ATG_RORb_TRANS, was analyzed in the positive analysis fitting direction relative to DMSO as the negative control and baseline of activity. Using a type of inducible reporter, measures of mRNA for gain-of-signal activity can be used to understand the reporter gene at the transcription factor-level as they relate to the gene RORB. Furthermore, this assay endpoint can be referred to as a primary readout, because this assay has produced multiple assay endpoints where this one serves a reporter gene function. To generalize the intended target to other relatable targets, this assay endpoint is annotated to the nuclear receptor intended target family, where the subfamily is orphan.
Human liver HepG2 cells are transiently transfected with multiple reporter transcription units (MRTUs) in 6-well plates using FuGene 6 reagent (Roche; 3 ml FuGene/1 mg DNA). The MRTU constructs are regulated by a cis-regulating element (promoter). […] A major difference between the CIS and TRANS system is that in CIS activities of endogenous TFs are measured, whereas the TRANS assay evaluates changes in activities of exogenous, chimeric NR-Gal4 proteins. […] At the end of 24 hour incubation, total RNA was isolated using TriZol reagent (Invitrogen). The isolated RNA is then reverse-transcribed using oligo(dT) primer and Mo-MLV reverse transcriptase (Invitrogen) with DNAse I (Ambion) treatment for 30 min. The one-tenth of the produced cDNA was amplified by PCR using Taq DNA polymerase (Invitrogen) and two reporter sequence-specific primers. The PCR products were fluorescently labeled by primer extension with 6-arboxyfluorescein (6-FAM) 5'-labeled reporter sequence-specific primer (2 min at 95 C, 20 s at 68 C and 10 min at 72 C) and these products were digested with 5U of HpaI (New England Biolabs) for 2h at 37 C. The fragments were purified using Qiaquick PCR columns (Qiagen), analyzed on an ABI 3130xL genetic analyzer (Applied Biosystems) with peak positions identified by using a set of X-rhodamine (ROX)-labeled MapMarker1000 molecular weight standards (BioVentures). The raw capillary electrophoresis data was processed using Attagraph software (Attagene).

Sequence of human RAR-related Orphan Receptor beta (RORb), RORB (gene 6096) (Q92753 whole entry, looked up): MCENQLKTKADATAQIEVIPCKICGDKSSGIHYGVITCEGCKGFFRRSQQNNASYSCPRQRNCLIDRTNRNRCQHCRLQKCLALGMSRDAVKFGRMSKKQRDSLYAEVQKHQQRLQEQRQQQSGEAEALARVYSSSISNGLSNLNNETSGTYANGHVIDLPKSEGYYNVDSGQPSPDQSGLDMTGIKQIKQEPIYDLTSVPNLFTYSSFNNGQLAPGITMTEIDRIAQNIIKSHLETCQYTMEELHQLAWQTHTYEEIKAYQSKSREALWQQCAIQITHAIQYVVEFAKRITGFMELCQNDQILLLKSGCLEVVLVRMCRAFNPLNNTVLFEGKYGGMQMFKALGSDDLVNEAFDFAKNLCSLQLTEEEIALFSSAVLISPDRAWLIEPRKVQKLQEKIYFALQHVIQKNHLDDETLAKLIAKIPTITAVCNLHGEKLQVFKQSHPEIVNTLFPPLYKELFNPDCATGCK

outcome, inactive:
Nc1nc2ncc(CNc3ccc(C(=O)N[C@@H](CCC(=O)O)C(=O)O)cc3)nc2c(=O)[nH]1
CCc1cc(SCc2sc(-c3ccc(C(F)(F)F)cc3)nc2CN2CCN(c3ccc(OC)cc3)CC2)ccc1OCC(=O)O
NC(=O)NO
Cn1c(=O)c2c(ncn2C)n(C)c1=O
O=C(NS(=O)(=O)/C=C/c1ccccc1)c1ccc(F)cc1Cl
CC(C)(O)c1coc(S(=O)(=O)NC(=O)Nc2c3c(cc4c2CCC4)CCC3)c1
CC/C(=C\C(=N/O)C(N)=O)C(C)[N+](=O)[O-] (centres undefined)
CCOC(=O)COc1ccc2c(c1)CC(NCC(O)c1cccc(Cl)c1)CC2 (centres undefined)
Cc1ccc(N)cc1O
CC1=CC(=O)CC(C)(C)C1
COCCOc1cc2cc(C(=O)NC3CCN(C(C)C)CC3)n(CC(=O)Nc3ccc(Cl)cn3)c2cn1
CC(C)=CCCC(C)CCO (centres undefined)
On1ccccc1=S
CC(C)=CCC/C(C)=C/CO
O=C(O)c1cc(N=Nc2ccc(S(=O)(=O)Nc3ccccn3)cc2)ccc1O
CC(C)CCCCCCOC(=O)c1ccc(C(=O)OCCCCCCC(C)C)c(C(=O)OCCCCCCC(C)C)c1
Cn1cnc([N+](=O)[O-])c1Sc1ncnc2nc[nH]c12
CCN(C(=O)c1cc(C)cc(OC[C@H](C)Nc2ccncc2)c1)C(C)C
COc1ccc(/C=C/S(=O)(=O)NC(=O)c2ccc(C)cc2Cl)cc1
CC(=O)OCCC(C)C
CC[C@H]1OC(=O)[C@H](C)[C@@H](O[C@H]2C[C@@](C)(OC)[C@@H](O)[C@H](C)O2)[C@H](C)[C@@H](O[C@@H]2O[C@H](C)C[C@H](N(C)C)[C@H]2O)[C@](C)(O)C[C@@H](C)C(=O)[C@H](C)[C@@H](O)[C@]1(C)O
Nc1cccc(N)c1
CCCCC(CC)COC(=O)CCCCCCCCC(=O)OCC(CC)CCCC (centres undefined)
O=C(O)CCN(C1(C(=O)NO)CCCC1)S(=O)(=O)c1ccc(Oc2ccc(F)cc2)cc1
CCCCC(CC)COC(=O)c1ccc(C(=O)OCC(CC)CCCC)cc1 (centres undefined)
O=c1n(CC2CO2)c(=O)n(CC2CO2)c(=O)n1CC1CO1 (centres undefined)
O=C(OC[C@H]1O[C@@H](OC(=O)c2cc(O)c(O)c(OC(=O)c3cc(O)c(O)c(O)c3)c2)[C@H](OC(=O)c2cc(O)c(O)c(OC(=O)c3cc(O)c(O)c(O)c3)c2)[C@@H](OC(=O)c2cc(O)c(O)c(OC(=O)c3cc(O)c(O)c(O)c3)c2)[C@@H]1OC(=O)c1cc(O)c(O)c(OC(=O)c2cc(O)c(O)c(O)c2)c1)c1cc(O)c(O)c(OC(=O)c2cc(O)c(O)c(O)c2)c1
Cc1ccc(C)c(O)c1
CC(=O)c1ccc2c(c1)[C@H](NC(=O)c1ccc(F)cc1)[C@@H](O)C(C)(C)O2
